# Assay outcomes deposited in PubChem by Broad Institute.
# Hits are enriched below; roughly 2.1% of the tested compounds scored in any of these assays.
# PGC1a acetyl inh = modulators of PGC1a acetylation; U2OS PGC1a acetylation, AlphaScreen anti-acetyl-lysine; with virally co-expressed GCN5 acetyltransferase; inhibition, % at 15.6 µM; 0.17% of 350,000 active; AID 651687;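 active = every replicate shows inhibition of at least 40%; inconclusive = mean inhibition at least 40% but some replicate below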;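 also: 0% = neutral control wells and 100% = positive control wells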
# AF4-AF9 inh = blocks AF4 peptide binding to human AF9; 0.47% of 350,000 active; AlphaScreen, biotin-AF4 peptide binding to FLAG-AF9; inhibition, % at 10 µM; P42568;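 active = every replicate reaching a set inhibition limit, whatever the replicate mean, cut at about 25% in these data; inconclusive = mean inhibition reaches that limit but some replicates miss it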;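 also: 0% = plate neutral control median and 100% = total signal loss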
# Target sequence (P42568 whole entry, looked up): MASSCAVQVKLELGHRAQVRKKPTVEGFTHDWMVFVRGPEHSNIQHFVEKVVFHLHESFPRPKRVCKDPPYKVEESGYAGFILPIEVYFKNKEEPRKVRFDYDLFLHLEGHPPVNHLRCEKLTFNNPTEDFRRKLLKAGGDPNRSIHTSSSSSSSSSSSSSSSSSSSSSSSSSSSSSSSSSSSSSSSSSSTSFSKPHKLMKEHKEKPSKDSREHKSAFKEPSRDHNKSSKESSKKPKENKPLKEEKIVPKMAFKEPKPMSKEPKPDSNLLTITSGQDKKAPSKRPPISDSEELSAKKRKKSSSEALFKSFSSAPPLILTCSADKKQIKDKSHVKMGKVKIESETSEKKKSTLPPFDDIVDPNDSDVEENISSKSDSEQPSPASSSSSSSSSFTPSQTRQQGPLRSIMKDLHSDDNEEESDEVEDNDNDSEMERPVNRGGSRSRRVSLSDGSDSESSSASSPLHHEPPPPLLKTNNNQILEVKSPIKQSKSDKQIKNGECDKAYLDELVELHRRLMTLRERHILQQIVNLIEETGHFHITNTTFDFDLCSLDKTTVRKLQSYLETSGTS
# HIV Env fusion = blocks HIV Env-driven cell-cell fusion | HeLa-JRFL Env/CEM21 cell fusion, luciferase | inhibition, % at 12.3 µM | 1.1% of 360,000 active | AID 651610;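 active = mean replicate inhibition score of at least 50 and every replicate individually at or above 50; inconclusive = only one of the two criteria met; inactive = mean below 50 and not all replicates reaching 50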;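 also: 0% = plate neutral controls and 100% = maraviroc near 300 nM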
# INS-1E GSIS act = primary screen for activators of insulin secretion dependent on glucose, INS-1E cells, GLuc reporter luminescence. INS-1E GLuc reporter insulin secretion, 2-3 h. activation, % at 16.6 µM. 0.61% of 370,000 active;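 active = lowest replicate activation of at least 40%, so every replicate reaches that level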;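 also: 0% = median of neutral control wells and 100% = median of IBMX positive control wells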
# NSD2 inh = NSD2 (human) methyltransferase inhibition; NSD2 peptide methylation, AlphaScreen, 120 min; inhibition, % at 12.5 µM; 0.54% of 310,000 active; AID 743445; in the data active = inhibition above about 50%
# AlphaScreen art = interferes with AlphaScreen signal, flagging NSD2 false positives; 9.4% of 1,500 active; AlphaScreen artifact counterscreen, preloaded methylated H4 peptide; shares compounds with NSD2 inh; AC35, µM (titrated, usually from 10 µM), for the others: top-dose activity change, negative = signal loss; call rule not given here
# * hit, by the source's call; ? = inconclusive; / = not tested or not shown; [ ] = another dose, or the depositor's remark.
SMILES,PGC1a acetyl inh,AF4-AF9 inh,HIV Env fusion,INS-1E GSIS act,NSD2 inh,AlphaScreen art
CCc1cc2c(=O)c(-c3nc4ccccc4n3C)c(C)oc2c(CN2CCN(CCO)CC2)c1O,-2.7,-0.4,/,13.2,-2.6,/
N#Cc1c(SCC(=O)Nc2ccc(C(F)(F)F)cc2)sc2c(O)cc(=O)[nH]c12,-10.2,1.0,1.5,-2.6,/,/
Cc1cc(NC(=O)CSc2ccc3nnc(CCNS(=O)(=O)c4ccccc4)n3n2)no1,-10.6,-0.7,3.2,-1.7,-1.8,/
N#Cc1c(Cl)nc2c(c1C#N)CCCC2,/,-0.8,-6.7,/,61.0*,0.5%
COc1ccc(C(=O)Nc2ccc(NC(=O)c3cccs3)cc2)cc1[N+](=O)[O-],/,2.0,-7.0,-10.9,-1.2,/
CCNC(=S)N(CCCN(CC)CC)Cc1cc2cc3c(cc2[nH]c1=O)OCO3,5.1,-10.6,0.7,6.6,84.1*,-6.8%
COc1ccc(-c2nnc3n2N=C(C)CS3)cc1,/,/,-96.2,/,68.5*,-2.8%
NC(=O)Cn1cnc(-c2ccccc2)c1,-22.6,/,/,5.9,-0.7,/
O=C(COc1ccccc1F)N1c2ccccc2CCc2ccccc21,/,/,-67.1,-17.6,-1.5,/
CN1CCC/C1=C/C=C1\SC(=S)NC1=O,/,-10.0,8.5,-25.3,52.8*,2.3%
CCc1nc2c(OCCc3cccc(OC)c3)cccn2c1N(C)C(=O)c1cccs1,-0.6,3.1,31.1,-29.0,2.1,/
O=C(O)C1Sc2[nH]c(=O)sc2C2c3cc(Br)ccc3OC(=O)C12 (centres undefined),13.9,2.3,0.2,-8.4,47.2,/
COc1ccc(-c2sc(Nc3ccccc3)n[n+]2-c2ccccc2)cc1Br,-2.4,-5.7,-35.6,0.8,/,/
CCC(C)N(C(=O)COC(=O)COc1c(C)cc(C)cc1C)C1CCS(=O)(=O)C1 (centres undefined),/,-0.5,3.7,26.4,18.6,/
CCCCCOC(=O)c1c(N)n(CCOC)c2nc3ccccc3nc12,5.0,/,11.5,/,61.3*,7.5%
COc1ccccc1N1CCN(C2CCN(C(=O)c3cccc(F)c3)CC2)CC1,/,-5.7,-5.1,10.6,59.0*,-2.1%
CC(C)n1nnnc1SCC(=O)NNC(=O)C1CCCCC1,-0.5,2.8,-1.0,5.0,-1.6,/
Cc1cccc(Nc2nc(N)c([N+](=O)[O-])c(N3CCOCC3)n2)c1,/,13.1,/,/,3.6,/
O=C1OC(c2ccccc2)(c2cc(Br)c(O)c(Br)c2)c2ccccc21 (centres undefined),7.0,-1.0,16.4,-35.1,38.0,/
CCN(CC)CCNC(=O)c1ccc(CS(=O)(=O)c2ccccc2C)o1,20.5,-14.2,-1.7,17.7,51.2*,-1.8%
Cc1cccnc1Nc1nc(-c2ccc(O)c(O)c2)cs1,1.1,8.0,/,21.8,51.3*,-10.0%
CCN1C(=O)c2ccccc2S(=O)(=O)c2ccc(C(=O)NC(C)C)cc21,18.7,-0.4,-13.0,/,51.6*,-4.7%
CC(C)CNC(=O)c1cnn2c(C(F)(F)F)cc(C(F)(F)F)nc12,-15.8,-0.7,3.1,-11.6,53.5*,-6.6%
CC(=O)c1c(C)nc(-c2ccc(Cl)cc2)nc1N,/,-0.6,-34.3,1.7,/,/
CCOC(=O)Cn1c(S(=O)(=O)Cc2ccc(F)cc2)nc(-c2ccccc2)c1-c1ccccc1,-11.4,/,-4.2,/,-4.1,/
SMILES,PGC1a acetyl inh,AF4-AF9 inh,HIV Env fusion,INS-1E GSIS act,NSD2 inh,AlphaScreen art
CN(C)S(=O)(=O)c1cc(NC(=O)c2ccc(-n3ccnc3)c([N+](=O)[O-])c2)ccc1Cl,-3.2,6.3,39.1,-24.2,2.9,/
COc1ccc(CN([C@H](C)CO)S(=O)(=O)N(Cc2ccccc2)[C@H](CO)C(C)C)cc1,0.3,-2.5,32.1,-32.4,/,/
O=[N+]([O-])c1ccc(N(CC(O)CN2CCCCC2)S(=O)(=O)c2ccccc2)cc1 (centres undefined),-6.9,6.2,-15.6,-6.5,67.7*,-1.2%
CC(C)c1ccc(/C=N\NC(=O)c2ccc(Cn3cccn3)o2)cc1,-5.6,1.9,/,-14.8,-0.5,/
CC(=O)c1c(C)[nH]c(C(=O)Nc2ccc(C)cc2Br)c1C,2.0,1.3,-37.6,39.6,71.8*,-4.6%
CC(=O)Nc1ccc(OC(=O)c2cc([N+](=O)[O-])ccc2Cl)cc1,1.0,0.6,/,-3.3,-0.4,/
COc1ccc(Cc2nn3c(-c4ccccc4Br)nnc3s2)cc1,14.4,/,/,-3.5,-1.7,/
Cc1nnc(SCC(=O)Nc2cc(S(=O)(=O)N3CCOCC3)ccc2N2CCCC2)s1,9.6,-1.2,0.2,8.6,-1.9,/
Cc1ccc(NC(=O)C[n+]2ccn(C3=C([O-])c4ccccc4C3=O)c2)cc1,-7.1,0.4,12.8,2.7,89.2*,-3.8%
CCCCc1c(-c2ccccc2OC)ncn1Cc1cc(F)cc(F)c1,/,7.8,-7.9,3.2,/,/
COc1cc(/C=N/N=C2/C(=O)Nc3ccccc32)cc(OC)c1O,/,/,-128.5,-10.7,66.7*,-14.5%
CN1/C(=N\O)c2cccc3cccc1c23,-9.2,/,/,16.7,55.3*,8.0%
CC(C)(C)C(=O)NC1CC2CCCC(C1)N2C(=O)Nc1ccc(Cl)cc1 (centres undefined),7.6,-5.2,-10.3,/,56.0*,4.9%
O=C(O)c1ccc(-n2cccc2/C=C2/NC(=O)N(c3ccccc3)C2=O)cc1,-7.0,-2.3,?,-4.6,101.1*,-15.4%
CCOc1ccc2[nH]c3c(NCCN(CC)CC)ncnc3c2c1,-3.0,6.4,-16.6,/,103.2*,-4.0%
COc1ccc(OCCCC(=O)Nc2ccc(OC)c(S(=O)(=O)N3CCOCC3)c2)cc1,16.6,-0.9,0.3,-4.0,1.5,/
N#Cc1c(N)n(-c2ccc(C(=O)O)cc2)c2nc3ccccc3nc12,-3.5,-3.0,-3.0,10.3,74.0*,-5.8%
O=C(CNC(=O)c1ccccc1F)N/N=C/c1cn[nH]c1-c1ccccc1,/,0.2,27.6,-5.9,-2.7,/
COc1ccc(-c2[nH]ncc2-c2ccc(Cl)cc2)c(O)c1,-3.9,/,/,/,4.6,/
Cc1ccc(-c2csc3ncnc(SCC(=O)O)c23)cc1,9.4,-1.4,-2.1,13.8,3.1,/
COCCN(C(=O)CNC(=O)c1ccco1)C(C(=O)NC1CCCC1)c1ccc(OC)cc1 (centres undefined),/,-0.2,-1.8,2.5,110.4*,-2.0%
N#CC(C#N)=Cc1cccn1-c1ccc(C(=O)O)cc1,10.9,-2.2,10.4,13.6,99.7*,-7.6%
COc1ccc(NC(=O)N(C)C[C@H]2OCCCC[C@H](C)Oc3ccc(NC(=O)CCC(F)(F)F)cc3C(=O)N([C@@H](C)CO)C[C@H]2C)cc1,-2.4,1.2,-7.8[16.7 µM],2.2,/,/
CNCc1ccccc1Sc1cc(O)ccc1O,/,/,5.5,-19.5,49.6,/
CCN(CC)CCNC(=O)Cc1nn(Cc2ccccc2)c(=O)c2ccccc12,/,-1.0,10.7,20.2,51.4*,-1.9%
Cn1cc(-c2ccccc2C(N)=O)c(=O)c2ccccc21,-3.0,0.7,-5.7,7.9,55.8*,-1.0%
COc1ccc(OCC(=O)NNc2c3ccccc3nc3ccccc23)cc1,-7.1,/,58.9*,/,60.7*,3.2%
